Experiments:
Assay type in all cases: functional
[1] = test system: Plasmodium falciparum; assay: GSK_TCMDC: Inhibition of Plasmodium falciparum 3D7 in whole red blood cells, using parasite LDH activity as an index of growth. Test compounds present at 2uM
[2] = test system: Plasmodium falciparum; assay: GSK_TCMDC: Inhibition of Plasmodium falciparum Dd2 in whole red blood cells, using parasite LDH activity as an index of growth. Test compounds present at 2uM
[3] = test system: HepG2; assay: GSK_TCMDC: Percent inhibition of human HepG2 cell line. Test compounds present at 10uM.

`CC(C)Cc1nc(N)nc(N)c1-c1ccc(Cl)cc1` showed an Inhibition [1] of 96%, an Inhibition [2] of 3% and an Inhibition [3] of 5%.

`COc1cccc(C=NN=c2cc(C)[nH]c3ccccc23)c1` was tested, and the Inhibition [1] was 100%, the Inhibition [2] was 46% and the Inhibition [3] was 16%.

`COc1ccc(/C=C/C(=O)NCCCCCN2CCC(c3c[nH]c4ccccc34)CC2)cc1O` was tested, and the Inhibition [1] was 91%, the Inhibition [2] was 1% and the Inhibition [3] was 9%.

Molecule `COc1ccc(CNCc2cccc(-c3ccc(-c4nc5ccccc5[nH]4)s3)c2)cc1.O=C(O)C(F)(F)F` has an Inhibition [1] of 90%, an Inhibition [2] of 52% and an Inhibition [3] of 14%.

`COc1ccc(N2CCN(CCCCNC(=O)c3ccc(NC(=O)c4cccc(Cl)c4)cc3)CC2)c(OC)c1` gave an Inhibition [1] of 100%, an Inhibition [2] of 33% and an Inhibition [3] of 18%.

For `O=c1cc(NCCCNCc2cc(F)cc(C(F)(F)F)c2)[nH]c2ccccc12`, the Inhibition [1] was 92%, the Inhibition [2] was 15% and the Inhibition [3] was 0%.

In the case of `O=C(O)C(F)(F)F.OCCN1CCN(Cc2ccc(-c3cccc(-c4nc5cc(F)ccc5[nH]4)c3)cc2)CC1`, the Inhibition [1] was 100%, the Inhibition [2] was 61% and the Inhibition [3] was 21%.

`CCN(CC)C(=O)c1cnc(-c2ccccc2)nc1Oc1cccc(Cl)c1` was tested, and the Inhibition [1] was 92%, the Inhibition [2] was 40% and the Inhibition [3] was 0%.

Work on `O=C(CCCc1ccccc1)Nc1cccc(N2CCC(N3CCN(c4ccccc4O)CC3)CC2)c1` yielded an Inhibition [1] of 98%, an Inhibition [2] of 41% and an Inhibition [3] of 31%.

For `COc1cccc(NC(=O)CSc2nc(-c3ccccc3Cl)ns2)c1`, the Inhibition [1] was 99%, the Inhibition [2] was 100% and the Inhibition [3] was 7%.

Molecule `Cc1cc(Nc2ccc(Cl)c(Cl)c2)n2nc(C)nc2n1` has an Inhibition [1] of 97%, an Inhibition [2] of 97% and an Inhibition [3] of 6%.

For `C[C@@H](Oc1cc(-n2cnc3ccc(NC(=O)CCN4CCCCC4)cc32)sc1C(N)=O)c1ccccc1Cl`, the Inhibition [1] was 100%, the Inhibition [2] was 60% and the Inhibition [3] was 36%.

With `COc1ccccc1N1CCN(CCCCNC(=O)c2ccc(NC(=O)c3ccc(OC(F)(F)F)cc3)cc2)CC1.Cl` the Inhibition [1] was 100%, the Inhibition [2] was 39% and the Inhibition [3] was 29%.

`Cc1ccc(NC(=O)c2ccc(N3CCC(c4ccccc4C)CC3)nc2)cc1.O=C(O)C(F)(F)F` showed an Inhibition [1] of 83%, an Inhibition [2] of 72% and an Inhibition [3] of 49%.

With `O=C(/C=C/c1ccc(Cl)c(Cl)c1)N1CCC(C(O)CN2CCC(c3c[nH]c4ccccc34)CC2)CC1.O=C(O)C(F)(F)F` (centres undefined) the Inhibition [1] was 99%, the Inhibition [2] was 46% and the Inhibition [3] was 14%.

With `Cc1cc(C(=O)Nc2ccc3c(c2)CCN3C2CCN(Cc3cc(F)cc(F)c3F)C2)no1` (centres undefined) the Inhibition [1] was 95%, the Inhibition [2] was 96% and the Inhibition [3] was 0%.

`CCCNCc1ccc(-c2ccc(CN(CCOC)C(=O)CCC(=O)c3ccc(OC)c(F)c3)cc2)nc1.O=C(O)C(F)(F)F` gave an Inhibition [1] of 100%, an Inhibition [2] of 47% and an Inhibition [3] of 13%.

In the case of `CN1CCC(NCCS(=O)(=O)c2cccc(Nc3ccc(-c4cccc(F)c4)cn3)c2)CC1`, the Inhibition [1] was 99%, the Inhibition [2] was 0% and the Inhibition [3] was 27%.

With `COc1ccc(CCN(C)CCOc2ccc(NC(=O)c3cc(SC)cc4c(=O)c5ccccc5[nH]c34)cc2)cc1OC` the Inhibition [1] was 87%, the Inhibition [2] was 44% and the Inhibition [3] was 7%.

Molecule `COc1ccc(C=Cc2cc(=N)c3ccccc3[nH]2)cc1.I` has an Inhibition [1] of 93%, an Inhibition [2] of 16% and an Inhibition [3] of 38%.

Molecule `CC(CN1CCN(C)CC1)C(=O)Nc1ccc(-c2ccc(-c3nc4cc(F)ccc4[nH]3)cc2)cc1` (centres undefined) has an Inhibition [1] of 100%, an Inhibition [2] of 87% and an Inhibition [3] of 19%.

For `COc1ccc(CN2CCCN(Cc3ccc(C(=O)Nc4ccc(Cl)cc4)cc3)CC2)cc1.O=C(O)C(F)(F)F`, the Inhibition [1] was 91%, the Inhibition [2] was 3% and the Inhibition [3] was 46%.

`CCc1sc(N2CCC(C)CC2)nc1C(=O)Nc1ccc(F)cc1C(F)(F)F` gave an Inhibition [1] of 94%, an Inhibition [2] of 65% and an Inhibition [3] of 1%.

With `COc1cc2c(cc1S(=O)(=O)c1ccc(NC(=O)c3cc4ccccc4s3)cc1)CCN(C)CC2` the Inhibition [1] was 100%, the Inhibition [2] was 88% and the Inhibition [3] was 21%.

For `CCNc1cc(C(=O)N[C@@H](Cc2ccccc2)[C@H](O)CNC2(CCC(C)C)CC2)cc(N2CCCCS2(=O)=O)c1.Cl`, the Inhibition [1] was 90%, the Inhibition [2] was 52% and the Inhibition [3] was 6%.

`CC(C)(C)c1ccc(NC(=O)c2cccc(CN3CCCN(Cc4ccc(F)cc4)CC3)c2)cc1.O=C(O)C(F)(F)F` gave an Inhibition [1] of 88%, an Inhibition [2] of 2% and an Inhibition [3] of 35%.

`c1ccc(CCNc2nc(NCC(c3ccccc3)c3ccccc3)c3nc[nH]c3n2)cc1` gave an Inhibition [1] of 100%, an Inhibition [2] of 95% and an Inhibition [3] of 9%.

Work on `Oc1ccc2[nH]c(-c3cccc(F)c3)nc2c1CN1CCC(O)(c2ccccc2)CC1` yielded an Inhibition [1] of 97%, an Inhibition [2] of 72% and an Inhibition [3] of 21%.
